Hits are enriched below; roughly 7.9% of the tested compounds scored in any of these assays.
HT1080 IDH1KD tx = kills HT-1080 cells with IDH1 knockdown; Potency, µM (series often up to 46.1 µM), for the others: top-dose activity, negative = toxicity, hits mostly cytotoxic; AID 686971; HT-1080 IDH1 knockdown viability, ATP luminescence, 48 h; 360,000 compounds, 2% hits;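 note: 0% = DMSO wells and -100% = cell-free medium wells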
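Knockdown cells (IDH1KD HT-1080) received compounds 2 h after plating at 750 cells/well and were kept 48 h at 37 °C in 5% FBS RPMI. A CellTiter-Glo luminescence read gave % activity for curve fitting.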
SW480 rerep = inducers of DNA re-replication in SW480 colon cancer cells | SW480 DNA re-replication, Hoechst DNA content imaging, 48 h | Potency, µM (top dose mostly 46.1 µM), inactives show at the highest dose re-replication activation, most hits filed as activators | 340,000 compounds, 1.8% hits | AID 624297; note: % of control where 0% means no effect; nearly all actives have a fitted effect of over 55% in size
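Compounds, transferred as 23 nL by pin tool, were incubated with cells for 48 hr; DNA content per nucleus was then quantified by Hoechst staining and fluorescence plate imaging.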
MCF10A rereplic = induces DNA re-replication in MCF 10a normal breast cells | MCF 10A DNA re-replication, Hoechst nuclear intensity, 48 h | Potency, µM (titrated, usually from 46.1 µM), inactives show at the highest dose activity, positive = re-replication, actives largely listed as activators | 350,000 compounds, 2.9% hits | AID 624296; note: % of control where 0% means no effect; nearly all actives have a fitted effect of over 50% in size
KB-V1 MDR tox = kills drug-selected multidrug resistant KB-V1 cells; KB-V1 MDR cells viability, CellTiter-Glo, 72 h; Potency, µM (series often up to 46.1 µM), hits mostly cytotoxic; 400,000 compounds, 3.4% hits; note: % is set by controls: 0 for no effect and ±100 for the full control effect; nearly all actives have a fitted effect of over 60% in size
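qHTS viability screen in drug-selected KB-V1 MDR cells: 72 h compound treatment at 37 degrees C, ATP luminescence end point.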
HT1080NT lethal = kills 2HG-producing HT-1080-NT fibrosarcoma cells. HT-1080-NT fibrosarcoma viability, CellTiter-Glo ATP luminescence, 48 h. Potency, µM (doses to about 46.1 µM), for the others: at the top dose activity, negative = less viability, usual class: cytotoxic. 360,000 compounds, 1.6% hits. AID 686970;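 note: NT is the 2HG producing partner of a matched IDH1 knockdown line; 0% = DMSO-treated cells and -100% = media-only wells without cells; nearly all actives have a fitted effect of over 55% in size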
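Toxicity toward the 2HG-producing NT line was scored as %Activity, normalised to DMSO and no-cell wells, from CellTiter-Glo luminescence after 48 hours' treatment.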
KB-3-1 tox = kills parental KB-3-1 adenocarcinoma cells | KB-3-1 viability, CellTiter-Glo ATP luminescence, 72 h | Potency, µM (series often up to 46.1 µM), hits mostly cytotoxic | 400,000 compounds, 1.4% hits; note: % is set by controls: 0 for no effect and ±100 for the full control effect; nearly all actives have a fitted effect of over 60% in size
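Cytotoxicity in the drug-sensitive parental line KB-3-1 was scored as loss of CellTiter-Glo luminescence following 72 h incubation with compound. Values come from curve fitting of normalized concentration-response data.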
* = called active by the depositor; i = inactive; ? = inconclusive; . = no result given. Calls come from the whole dose curve; as a rule, active = well fitted curve in the direction sought with a large enough effect; inconclusive = small, poorly fitted or top-dose-only effect, or another doubt; inactive = no such curve, though single readings can be large; an effect the other way counts as inactive or inconclusive. Potency is the fitted concentration of half-maximal effect.

SMILES	HT1080 IDH1KD tx	SW480 rerep	MCF10A rereplic	KB-V1 MDR tox	HT1080NT lethal	KB-3-1 tox
Cc1nc2ccccc2c(=O)n1NC(=O)c1c(O)c2c(n(CC(C)C)c1=O)CCCC2	?	?	?	?	20µM*	?
Cc1ccc(N(CC(=O)Nc2ccc(S(=O)(=O)N3CCOCC3)cc2)S(C)(=O)=O)cc1C	1%	3%	2%	23µM*	0%	i
Cc1cccc(OCc2nc(CC(=O)Nc3ccc(C)cc3C)cs2)c1	.	.	.	i	.	i
CCCCN(C)CCNC(=O)c1cc2c(-c3cccc(OC)c3)nn(C)c2s1	23µM*	?	?	?	18µM*	i
N=c1c2c(ncn1CCCO)Oc1ccc3ccccc3c1C2c1ccccc1 (stereo not given)	?	-46%	24%	i	?	i
O=C(C/C=N/OCc1c(Cl)cccc1Cl)c1ccc(Cl)cc1	11%	16%	23µM*	i	-1%	i
CCCCCc1c(-c2ccccc2F)ncn1CCc1ccccc1OC	?	.	.	18µM*	?	?
CCc1ccc2[nH]c(=O)c(C3C(C#N)=C(N)Oc4c3ccc3cccnc43)cc2c1 (stereo not given)	?	?	?	2.3µM*	?	?
CCCCNC(=O)C1(C)CCCCN1Cc1ccc(OCc2ccccc2)cc1 (stereo not given)	?	.	.	15µM*	?	?
CCOC(=O)C1CCN(Cc2cn3c(-c4ccc(OC)cc4)nnc3s2)CC1	.	.	.	i	.	i
O=C(Nc1cc(=O)[nH]c(=O)[nH]1)c1cc(Cl)ccc1Cl	3.3µM*	21µM*	?	?	?	4.1µM*
